Bioassay records: PubChem, several laboratories
Shn3 3UTR inh: Schnurri-3 reporter inhibition in Clone20 osteoblasts. AID 588674. inhibition, % at 12.5 µM. hit rate 0.52% among 360,000. Clone20 osteoblast Shn3 3'UTR firefly luciferase, 24 h;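 active = mean inhibition of at least 75% with every replicate also reaching 75%; inconclusive = mean inhibition at least 75% but some replicate below; inactive = mean inhibition below 75%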
EWS-Fli block: EWS/Fli transcriptional activity inhibition | A673 NR0B1-luciferase reporter, viability-normalised | inhibition, % at 12.6 µM | hit rate 0.67% among 350,000 | AID 651661;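 active = mean inhibition of at least 50% after viability correction, with every replicate also passing that limit; inconclusive = mean reaches 50% but only one of two replicates passes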;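 note: firefly luciferase signal divided by Alamar Blue viability fluorescence both relative to DMSO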
ABHD5-PLIN5 inh: blocks binding of human ABHD5 to perilipin-5 | Q00G26+Q8WTS1 | Split G. princeps luciferase complementation, luminescence, 4 h | inhibition, % at 4 µM | hit rate 0.78% among 360,000;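 active = inhibition above the mean inhibition across every tested compound plus 3 SD, cut at about 22% in these data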
Target sequence (Q00G26 whole entry, looked up): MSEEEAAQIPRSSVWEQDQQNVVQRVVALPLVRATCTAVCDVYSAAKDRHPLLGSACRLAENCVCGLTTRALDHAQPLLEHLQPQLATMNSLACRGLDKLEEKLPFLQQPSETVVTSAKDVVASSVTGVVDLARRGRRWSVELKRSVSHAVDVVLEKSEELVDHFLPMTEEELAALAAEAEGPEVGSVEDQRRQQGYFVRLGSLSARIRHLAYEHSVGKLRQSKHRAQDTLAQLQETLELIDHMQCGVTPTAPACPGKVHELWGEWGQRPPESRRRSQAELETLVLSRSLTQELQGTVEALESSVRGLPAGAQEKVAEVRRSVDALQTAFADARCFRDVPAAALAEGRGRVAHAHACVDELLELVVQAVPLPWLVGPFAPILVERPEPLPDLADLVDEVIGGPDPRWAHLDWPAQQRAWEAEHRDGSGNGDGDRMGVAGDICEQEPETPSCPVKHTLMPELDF
Target sequence (Q8WTS1 whole entry, looked up): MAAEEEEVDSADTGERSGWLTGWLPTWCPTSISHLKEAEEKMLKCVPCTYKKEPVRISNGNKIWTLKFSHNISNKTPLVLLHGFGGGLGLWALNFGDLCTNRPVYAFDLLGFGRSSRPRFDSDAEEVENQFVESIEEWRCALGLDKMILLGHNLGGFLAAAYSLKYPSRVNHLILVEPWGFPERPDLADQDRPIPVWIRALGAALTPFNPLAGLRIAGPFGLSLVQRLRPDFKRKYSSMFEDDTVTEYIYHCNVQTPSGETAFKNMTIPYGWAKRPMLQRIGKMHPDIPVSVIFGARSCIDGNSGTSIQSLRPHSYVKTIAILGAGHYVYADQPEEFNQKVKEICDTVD
Peg3 promoter: reduces Peg3 promoter-driven luciferase expression in HeLa. HeLa PEG-Prom luciferase reporter, luminescence, overnight. inhibition, % at 20 µM. hit rate 1.7% among 360,000. AID 588405;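 active = inhibition of at least 50% at 20 µM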
PAX8 reporter: inhibitors of PAX8 transcriptional activity in RMG-I cells | RMG-I TPO-luciferase reporter, SteadyGlo, 24 h | hit rate 1.2% among 360,000 | inhibition, % at 12.6 µM;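 active = mean replicate inhibition at least 60% with every replicate also reaching 60%; inconclusive = only one of the two criteria is met; inactive = mean below 60% and not all replicates reaching 60%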;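 note: luciferase light reporting Pax8 driven TPO promoter activity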
TRPM1 prom inh: MITF TRPM1 promoter inhibition in SK-MEL-5 cells | SK-MEL-5 TRPM1 promoter luciferase, 24 h | hit rate 0.83% among 330,000 | inhibition, % at 12.5 µM;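 active = mean inhibition across replicates of 60% or more, whatever share of single replicates reaches that level; inconclusive = some that reach 60%, reason not given; inactive = mean inhibition across replicates below 60%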
Numbers stand for hits; i = inactive; ? = inconclusive; nt = not tested or not shown. A selection: hits, their analogues and other compounds. The true share with any hit is near 3%.

SMILES | Shn3 3UTR inh | EWS-Fli block | ABHD5-PLIN5 inh | Peg3 promoter | PAX8 reporter | TRPM1 prom inh
COc1ccc(OC)c(/C=C/c2ccc3cccc(O)c3n2)c1 | i | i | i | 83 | i | i
O=C(/C=C/c1ccc([N+](=O)[O-])s1)N1CCCCC1 | i | i | i | i | i | 88.6
O=c1c2ccccc2sn1-c1ccc(F)cc1 | i | i | 70.9 | i | i | i
Cc1ccc(-c2csc(NC(=O)c3cc([N+](=O)[O-])ccc3N3CCOCC3)n2)cc1 | i | i | i | i | i | i
c1ccc(C[n+]2cccc3c4ccccc4ccc32)cc1 | i | nt | i | i | nt | 62
c1ccc(COc2ncnc3c2ncn3CCCN2CCN(Cc3cccc4ccccc34)CC2)cc1 | i | i | i | 101 | i | nt
C[C@@H]1CN([C@H](C)CO)S(=O)(=O)c2ccc(C#C[C@@H](C)O)cc2O[C@@H]1CN(C)C(=O)C1CCC1 | nt | i | nt | nt | nt | nt
CCC(=O)N1CCN(c2ccc(-n3c(=O)ccc4cnc5ccc(-c6cnc7ccccc7c6)cc5c43)cc2C(F)(F)F)CC1 | nt | i | nt | nt | 71 | nt
O=[N+]([O-])c1ccc(O)c(/C=N/NC(=S)Nc2ccc(Cl)cc2Cl)c1 | i | i | i | i | i | i
C[C@@H]1CCCCO[C@H](CN(C)C(=O)NC2CCCCC2)[C@@H](C)CN([C@@H](C)CO)C(=O)c2cc(NC(=O)NC3CCCCC3)ccc2O1 | nt | i | nt | nt | i | nt
CNC[C@H]1Oc2c(NC(=O)Nc3ccccc3)cccc2C(=O)N([C@H](C)CO)C[C@@H]1C | nt | i | nt | nt | 72.7 | nt
Cc1noc(C)c1S(=O)(=O)Nc1ccc2c(c1)C(=O)N([C@@H](C)CO)C[C@H](C)[C@H](CN(C)C(=O)Nc1ccc(C(F)(F)F)cc1)OCCCC[C@H](C)O2 | nt | i | nt | nt | 89 | nt
CC(=O)OCC1OC(n2ccc3ccccc32)C(OC(C)=O)C(OC(C)=O)C1OC(C)=O (stereo not drawn) | i | nt | i | i | nt | i
O=C(COc1ccc(/C=N/NC(=O)c2cc3ccccc3o2)cc1Cl)Nc1ccccc1 | i | nt | i | 107.7 | nt | 95.3
COc1cc(Nc2ncc3c(n2)CCN(C(=O)Nc2ccc(C(C)C)cc2)C3)cc(OC)c1OC | i | i | i | i | 65 | nt
COCCNC(=O)C/C(C)=N/NC(=O)C(=O)NC1CCCCC1 | i | i | i | i | 100.8 | i
Cc1cc2nc3ccc(=[N+](C)C)cc-3sc2cc1N | i | nt | i | i | nt | 96
CNC(=O)c1nnsc1S(=O)(=O)c1ccc(Cl)cc1 | 99 | 58 | 74 | 106 | 107 | 85
CCC(C)NCCOc1ccc(C(C)(C)c2ccccc2)cc1 (stereo not drawn) | i | i | i | 81 | i | i
CC1CN(C(=O)/C=C/c2ccc([N+](=O)[O-])s2)CC(C)O1 (stereo not drawn) | i | i | i | i | i | i
C/C=C/c1ccc([C@H]2[C@@H](CO)N(C(C)=O)[C@H]2CNC(=O)c2ccccc2)cc1 | nt | i | nt | nt | i | nt
Cc1cc(=O)[nH]c(NN=Cc2cc(Br)ccc2O)n1 | i | i | i | i | i | i
O=C(Cc1ccccc1)Nc1ccc(S(=O)(=O)N2CCOCC2)cc1 | i | i | i | i | i | i
CC1CN(N=Cc2ccc([N+](=O)[O-])o2)C(=N)O1 (stereo not drawn) | i | i | i | i | i | i
Cc1ccc(S(=O)(=O)C(NC(=O)c2ccccc2)=C(Cl)Cl)cc1 | i | nt | i | 52 | i | i
SMILES | Shn3 3UTR inh | EWS-Fli block | ABHD5-PLIN5 inh | Peg3 promoter | PAX8 reporter | TRPM1 prom inh
COCC(=O)Nc1ccc2c(c1)C(=O)N(C)C[C@H](OC)[C@@H](C)CN(C(=O)CC1CC1)[C@H](C)CO2 | nt | i | nt | nt | nt | nt
COC(=O)[C@@H]1[C@@H](CO)[C@@H]2Cn3c(ccc(-c4cccc(F)c4)c3=O)[C@@H]2N1CC1CCCC1 | nt | i | nt | nt | 64 | nt
CC1(C)Cc2c(c(N3CCOCC3)nc3sc4c(=O)[nH]cnc4c23)CS1 | i | nt | i | i | i | i
Cc1nc(SCC(=O)N(C)C2CCS(=O)(=O)C2)c2ccccc2n1 (stereo not drawn) | i | i | i | i | i | i
CCC(=O)c1cn(CC(=O)Nc2ccccc2Cl)c2ccccc12 | 89 | i | i | i | i | i
O=C1CS(=O)(=O)C(c2ccccc2)N1c1ccc(Cl)cc1 (stereo not drawn) | nt | i | nt | nt | i | nt
COCC(=O)N1C[C@H](C)[C@H](OC)CN(C)C(=O)c2ccc(NC(=O)Nc3ccccc3)cc2OC[C@@H]1C | nt | i | nt | nt | i | nt
CS(=O)(=O)c1ccc(Sc2nc3ccccc3s2)c([N+](=O)[O-])c1 | 95.4 | nt | i | i | nt | i
Cc1ccccc1Cn1ccc(NC(=O)c2cnn3c(C(F)(F)F)cc(-c4ccco4)nc23)n1 | i | nt | i | 51.2 | nt | i
CN1C(=O)c2cc(NC(=O)Cc3cccs3)ccc2OC[C@@H]2O[C@@H](CC(=O)NCc3ccc(-c4ccccc4)cc3)CC[C@H]21 | nt | 71 | nt | nt | 66 | nt
COc1cc(C(=O)Nc2nnc(C(C)(C)C)s2)c([N+](=O)[O-])cc1OC | i | i | i | 62 | i | i
O=C1N(CCS(=O)(=O)c2ccccc2)Cc2ccccc2[C@@H]2OC(c3ccc(OCCCO)cc3)=N[C@]12CCS(=O)(=O)c1ccccc1 | nt | i | nt | nt | i | nt
COc1cc(Cl)ccc1OCc1cc(C(=O)NCC(C)c2ccccc2)no1 (stereo not drawn) | i | i | i | i | i | i
COc1ccccc1NC(=O)N[C@@H]1CC[C@H](CCn2cc(-c3cccnc3)nn2)O[C@H]1CO | nt | i | nt | nt | i | nt
O=C(Nc1nc2ccc(C(=O)N3CCCCC3)cc2s1)C1CCCCC1 | i | 54 | i | i | i | i
CN1C(=O)c2cc(NC(=O)Cc3cccs3)ccc2OC[C@H]2O[C@H](CC(=O)NCc3ccc(-c4ccccc4)cc3)CC[C@H]21 | nt | i | nt | nt | i | nt
CN(C)C(=O)C[C@H]1C=C[C@@H](NS(=O)(=O)c2ccccc2)[C@H](CO)O1 | nt | i | nt | nt | i | nt
O=c1ccc2c([nH]1)CCCCCCCCCC2 | i | i | i | 54 | i | i
COc1ccc(S(=O)(=O)Nc2ccc3c(c2)C(=O)N([C@@H](C)CO)C[C@H](C)[C@H](CN(C)C(=O)Nc2c(C)noc2C)OCCCC[C@H](C)O3)cc1 | nt | i | nt | nt | i | nt
CC(=O)Nc1cccc(-c2cnc(N)c(C(=O)c3cccnc3)n2)c1 | i | nt | i | 70.6 | nt | i
CCNc1nc(NCC)n2c(SC(C(=O)Nc3cc(Cl)cc(Cl)c3)c3ccccc3)nnc2n1 (stereo not drawn) | i | nt | i | 76.5 | i | i
N#C[C@H]1[C@H](c2ccc(C#CC3CCCC3)cc2)[C@H](CO)N1C(=O)Nc1ccc(F)cc1 | nt | i | nt | nt | i | nt
COc1ccc(OC)c(NC(=O)CN=[N+]=[N-])c1 | nt | i | nt | nt | i | nt
CC(=O)Nc1ccc(S(=O)(=O)Nc2cccc3cccnc23)cc1 | i | i | i | i | i | i
CN(Cc1c(F)cccc1Cl)C(=O)c1cccc(S(=O)(=O)N2CCN(Cc3ccccc3)CC2)c1 | i | i | i | i | i | i
CN(C)C(=O)c1ccc(-c2ccc([C@H]3[C@@H](C#N)N(C(=O)Cc4ccccn4)[C@H]3CO)cc2)cc1 | nt | i | nt | nt | i | nt
CN1C(=O)/C(=C\c2ccccc2F)Sc2ccc(C(=O)NC3CCN(Cc4ccccc4)CC3)cc21 | i | i | i | 58 | i | i
COc1ccc2c(C)cc(=O)oc2c1 | i | i | i | i | i | i
